# Rows were chosen to be rich in hits. Some 5.7% of all compounds tested hit in one or more screens of this group.
# ATXN viability = Viability Counterscreen for Primary qHTS for Inhibitors of ATXN expression; Potency, µM (titrated, usually from 56.7 µM), usual class: cytotoxic; S2 cells (HEK-293 line with an ATXN2-luciferase reporter) viability, CellTiter-Fluor protease fluorescence, 24 h; AID 651635, 2014; 0.49% of 400,000 active; further: potency means the concentration at half of the fitted maximal effect; nearly all actives have a fitted effect of over 40% in size
# IL1B secr inh = qHTS for Inhibitors of Inflammasome Signaling: IL-1-beta AlphaLISA Primary Screen. AID 743279, 2014. THP-1 LPS/ATP IL-1B secretion, AlphaLISA, 16 h; active compounds read low. activity change, % at 57.5 µM. 4.7% of 360,000 active; in the data active means activity change below about -50%; inconclusive means mostly about -30% to -49%; further: on the % scale 0 is the no-effect control and ±100 the full control effect
#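 THP-1 cells pretreated 1 hr with compounds (up to 57.5 uM final), then stimulated with LPS (250 ng/mL final) plus ATP (1.25 mM final); secreted IL-1B measured by AlphaLISA after 16 hr, decreased signal indicating inhibition.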
# ATXN2 expr inh = Primary qHTS for Inhibitors of ATXN expression | HEK-293 ATXN2-luciferase reporter, luminescence, 24 h | Potency, µM (doses to about 57 µM), for the others: at the highest dose activity change, negative = inhibition, usual class: inhibitors | 0.72% of 360,000 active; further: potency means the concentration at half of the fitted maximal effect; on the % scale 0 is the no-effect control and ±100 the full control effect; nearly all actives have a fitted effect of over 55% in size
#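 ATXN2-luciferase reporter cells (luciferase flanked by upstream and downstream ATXN2 gene portions) were treated 24 h at 37 °C with compounds at up to 57 uM. SteadyGlo luminescence gave expression; GF-AFC fluorescence gave viability.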
# HepG2 viability = qHTS for Inhibitors of TGF-b: Cytotox Counterscreen; HepG2 CAGA-GFP viability, ATP luminescence, 18 h; Potency, µM (highest dose often 46.1 µM), inactives show top-dose activity change, negative = cytotoxicity, most hits filed as cytotoxic; 0.76% of 410,000 active; AID 588856, 2011; further: potency means the concentration at half of the fitted maximal effect
#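 CellTiter-Glo luminescence gave cytotoxicity after 18 hours at 37 degrees C. The cells were HepG2 CAGA-GFP in 1% FBS DMEM, stimulated with 500 pg/mL TGF-beta after compound addition. %Activity was normalised to no-cell wells (complete cell-killing) and DMSO (no toxicity), and curves were fitted and classified.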
# TGFb inhibitor = qHTS for Inhibitors of TGF-b. 1.2% of 410,000 active. HepG2 CAGA-GFP TGF-b/SMAD3 reporter, GFP fluorescence, 18 h; TGF-beta stimulated, 500 pg/mL final. AID 588855, 2011. Potency, µM (highest dose often 46.1 µM), without a hit: at the top dose activity, negative = inhibition, actives largely listed as inhibitors; further: potency means the concentration at half of the fitted maximal effect; on the % scale 0 is the no-effect control and ±100 the full control effect; nearly all actives have a fitted effect of over 65% in size
#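 Inhibition was scored as loss of TGF-beta-induced (500 pg/mL final, 18 hours, 37 degrees C) GFP in HEPG2 cells carrying a CAGA-GFP reporter, in DMEM with 1% FBS. Well GFP was summed per cell; Activity was normalised to unstimulated and stimulated DMSO wells, then concentration-response fitting.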
# * hit, by the source's call; i = inactive; ? = inconclusive; / = no result shown; ! = not confirmed by another sample. Unless noted, the call rests on the fitted dose curve; in most records, active means well fitted curve in the direction sought with a large enough effect; inconclusive means small, poorly fitted or top-dose-only effect, or another doubt; inactive means no such curve, though single readings can be large; an effect the other way counts as inactive or inconclusive.
SMILES,ATXN viability,IL1B secr inh,ATXN2 expr inh,HepG2 viability,TGFb inhibitor
O=c1cc(-c2ccncc2)oc2ccccc12,i,-77*,16%,-40%,4%
CC(=O)C1CCN(Cc2ccccc2)CC1,i,0,-8%,-14%,40%
C=C1C(=O)OC2C1CCC(C)=C1C(=O)C3OC3(C)C12 (centres undefined),8.9µM*,-104*,7.1µM*,4.5µM*,4.5µM*
COc1cc(C(=O)Nc2nonc2-c2ccc(Cl)cc2)cc(OC)c1OC,/,/,/,-21%,-15%
Cc1c(C(=O)N/N=C/c2ccc(-c3ccccc3[N+](=O)[O-])o2)sc(N)c1C#N,i,52,-20%,-39%,5µM*
COc1ccc(CN2CCc3nnc(CCc4ccccc4)n3CC2)c(OC)c1C,i,/,/,/,/
NS(=O)(=O)c1ccc(CCNc2nn3c(-c4cccc(OC(F)(F)F)c4)cnc3s2)cc1,?,-84*,25µM*,-24%,?
O=C1NC[C@H](Cc2ccccc2)N(C[C@@H]2CCCN2C[C@H](Cc2ccc(O)cc2)N2C[C@H](Cc3ccccc3)N(CCc3ccccc3)C(=O)C2=O)C1=O,?,-80*,14%,/,/
CCCN(CCC)C(=O)Cn1c(=O)n(-c2ccc(CC)cc2)c(=O)c2ccc(C(=O)NCCc3ccccc3)cc21,i,/,12%,2%,-3%
O=C(/C=C/c1ccc(Br)cc1)c1ccc(NC(=O)c2ccco2)cc1,i,-26,11%,-24%,8%
CC1OC(CC(=O)O)CC2=C1C(=O)c1c(O)cccc1C2=O (centres undefined),0.95µM*,-98*,1.2µM*,0.5µM*,?
COc1ccc(CCNC(=O)c2cc(S(=O)(=O)N3CCCCC3)ccc2Cl)cc1,i,-2,-11%,-4%,-24%
COc1ccc(C2c3cc4c(cc3OC(NNC(N)=O)C2C)OCO4)cc1 (centres undefined),i,16,-5%,-4%,-25%
COc1cccc(C2(CC(=O)N3CCN(c4ccccn4)CC3)CC(=O)N(C3CCCC3)C2=O)c1 (centres undefined),i,/,/,/,/
Cc1ccc(NC(=O)NCC2CCN(Cc3cccc(Cl)c3)CC2)c(Cl)c1,i,-51*,-8%,-16%,-24%
COC(=O)c1ccc(C2NC(c3ccc4c(c3)OCO4)=CC(c3ccccc3O)N2)cc1 (centres undefined),/,/,/,-49%,11µM*
O=C(CN1C(=O)S/C(=C\c2ccc(Cl)cc2)C1=O)NC1C=CS(=O)(=O)C1 (centres undefined),i,-69*,-12%,-1%,11%
O=[N+]([O-])c1ccccc1/C=N/NC1=NCCN1,i,-7,-6%,4%,4%
CCOc1ccccc1NC(=O)c1c(NCc2sccc2C)sc2c1CCC(C)C2 (centres undefined),/,/,/,-35%,/
CCOc1ccccc1CC1C(=O)Nc2ccc(Br)cc21 (centres undefined),i,/,?,-38%,?
Cc1ccc(CNC(=O)c2ccc3c(c2)nc2n3CCCC2)cc1,/,/,/,-24%,-27%
CCCCNC(=S)Nc1ccc(C(F)(F)F)cc1,i,-94*,-34%,-55%,-61%
C/C=C/c1ccc(OCC(O)CNCCc2ccc(OC)cc2)c(OC)c1 (centres undefined),i,?,-16%,-41%,?
COc1ccc(C2C=CC(=O)CC2)c(OC)c1 (centres undefined),i,-76*,-10%,/,/
O=c1[nH]c(Nc2nc3ccccc3o2)nc2c1CCCC2,?,-101*,?,-31%,?
SMILES,ATXN viability,IL1B secr inh,ATXN2 expr inh,HepG2 viability,TGFb inhibitor
CC(C(=O)O)c1ccc2c(c1)CC(=O)c1ccccc1S2 (centres undefined),i,/,?,/,/
O=C(CCN1C(=O)S/C(=C\c2ccccc2)C1=O)N1CCCCC1,i,-4,29%,-11%,1%
Cc1[nH]c2ccccc2c1C1(O)C(=O)N(Cc2ccccc2)c2ccc(Cl)cc21 (centres undefined),?,/,?,16µM*,?
CC1CCN(c2nn3c(=O)c(C(=O)NCCc4ccccc4)cnc3s2)CC1,i,/,-10%,-20%,?
CCOC(=O)c1c(NC(=S)Nc2ccccc2)sc(C)c1C,i,0,1%,-27%,-5%
CCOc1ccc2nc(N3CCCC(C(=O)Nc4cc(Cl)c(OC)cc4OC)C3)sc2c1 (centres undefined),/,/,/,-10%,22%
COc1ccc(CNC(=O)C(c2ccco2)N(Cc2ccccc2)C(=O)Cc2cccs2)cc1 (centres undefined),i,4,2%,-32%,?
C=C[C@H](CC(C)C)N(Cc1ccccc1)S(=O)(=O)N(Cc1ccccc1)[C@H](C=C)CC(C)C,/,/,/,10%,0%
COc1ccc(C(=O)Nc2ccc(Cl)cc2C(=O)NCCN2CCOCC2)cc1,?,-56*,-1%,-22%,5%
O=C1/C(=C/c2ccncc2)CCc2ccccc21,i,-102*,/,-99%,?
CCOC(=O)c1ccccc1NC(=O)N(C)CCc1c(C)nn(CC)c1C,?,/,20%,-20%,-29%
COc1cc(OC)c(OC)cc1CNc1sc2c(c1C(=O)Nc1ccccc1OC)CCC2,?,/,-30%,-9%,6%
CSc1ccc(-c2nc3cccc(C)n3c2Nc2ccc3c(c2)OCO3)cc1,?,/,5%,-31%,6%
CC(C)C[C@H](NC(=O)c1nc[nH]c1C(=O)N1CCN(C(=O)OC(C)(C)C)CC1)C(=O)OCc1ccccc1,/,-71*,?,-32%,?
Cc1ccc(Cl)cc1NC1=C/C(=N\S(=O)(=O)c2cccs2)c2ccccc2C1=O,11µM*,-99*,2.8µM*,3.5µM*!,4µM*
COc1ccc(NC(=O)CSc2nc3c(oc4ccccc43)c(=O)n2-c2ccccc2)cc1OC,18µM*,/,-2%,3%,-2%
CCN1CCN(c2ccc(S(=O)(=O)N3CCCCC3)cc2NC(=O)Cc2ccc(Cl)c(Cl)c2)CC1,i,-60*,-11%,18µM*,16µM*
CCOC(=O)c1cc(-c2ccccc2)nn1-c1ccccn1,i,4,0%,8%,3%
O=C(Nc1ccccc1C(F)(F)F)N1CCOc2ccc(Cl)cc21,/,/,/,-30%,0%
O=C(Nc1cccc(Cl)c1N1CCCC1)c1ccc([N+](=O)[O-])o1,i,-84*,-21%,-24%,1%
CC1(c2ccc(OCC#N)cc2)C=C(c2ccc(OCC#N)cc2)n2nc(C(F)(F)F)nc2N1 (centres undefined),i,-86*,?,2%,?

# Screening results from PubChem BioAssay.
